# Paper PMC7862700, “An all-to-all approach to the identification of sequence-specific readers for epigenetic DNA modifications on cytosine”
# Assays:
# Experiment in all cases: DAPPL (digital affinity profiling via proximity ligation, sequencing); 10 mM Tris-HCl pH 7.5, 50 mM NaCl, 1 mM DTT, 4% glycerol, room temperature, 30 min; GST-TFs on glutathione beads, 16-mer random dsDNA library, 0.1% formaldehyde crosslink after washing; high values mean tight binding
# [1] = molecular target: T1, FLI1 (Homo sapiens, UniProt Q01543 1-452); details: protein: recombinant; tags: N-terminal GST; dsDNA, one strand shown
# T1 sequence: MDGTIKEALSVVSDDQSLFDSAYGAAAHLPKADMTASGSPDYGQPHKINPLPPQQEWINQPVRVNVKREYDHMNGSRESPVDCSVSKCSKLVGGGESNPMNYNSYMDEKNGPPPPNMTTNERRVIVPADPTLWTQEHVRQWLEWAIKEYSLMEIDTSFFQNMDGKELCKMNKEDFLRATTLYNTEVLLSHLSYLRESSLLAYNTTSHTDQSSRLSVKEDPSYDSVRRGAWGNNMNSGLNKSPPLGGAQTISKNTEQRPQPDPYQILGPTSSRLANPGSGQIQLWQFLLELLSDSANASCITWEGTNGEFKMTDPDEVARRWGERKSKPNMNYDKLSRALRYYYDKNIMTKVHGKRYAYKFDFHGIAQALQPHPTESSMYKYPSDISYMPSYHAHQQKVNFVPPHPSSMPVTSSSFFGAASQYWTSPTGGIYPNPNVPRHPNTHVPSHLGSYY
# Outline: (§1)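 Pools were built from human transcription factors expressed in yeast as GST fusions, captured on glutathione beads and DNA-barcoded, along with a tag-only sample. Incubation with 200 nmole of a 16-mer random double-stranded DNA library lasted 30 min at room temperature in Tris/NaCl/DTT/glycerol buffer, and was followed by washing, 0.1% formaldehyde crosslinking, proximity ligation, PCR amplification and Illumina NextSeq500 sequencing. Binding signal is the quotient of each hexamer's read frequency for a factor and its frequency for the tag-only sample.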
# [2] = molecular target: T2, ELK1 (Homo sapiens, UniProt P19419 1-428); details: protein: recombinant; tags: N-terminal GST; dsDNA, one strand shown
# T2 sequence: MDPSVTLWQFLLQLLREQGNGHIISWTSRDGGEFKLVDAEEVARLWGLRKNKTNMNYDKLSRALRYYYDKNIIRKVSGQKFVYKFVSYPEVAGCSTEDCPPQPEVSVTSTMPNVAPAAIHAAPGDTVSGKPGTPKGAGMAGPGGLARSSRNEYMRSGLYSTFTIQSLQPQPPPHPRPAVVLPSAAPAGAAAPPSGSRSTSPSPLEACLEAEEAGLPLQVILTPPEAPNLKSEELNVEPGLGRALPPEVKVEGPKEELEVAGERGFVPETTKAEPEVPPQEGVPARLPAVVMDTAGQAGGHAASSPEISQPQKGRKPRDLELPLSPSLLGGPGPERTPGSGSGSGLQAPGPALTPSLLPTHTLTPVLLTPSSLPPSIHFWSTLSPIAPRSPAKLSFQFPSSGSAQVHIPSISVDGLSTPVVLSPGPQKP
# Outline: as §1
# [3] = molecular target: T3, GABPA (Homo sapiens, UniProt Q06546 1-454); details: protein: recombinant; tags: N-terminal GST; dsDNA, one strand shown
# T3 sequence: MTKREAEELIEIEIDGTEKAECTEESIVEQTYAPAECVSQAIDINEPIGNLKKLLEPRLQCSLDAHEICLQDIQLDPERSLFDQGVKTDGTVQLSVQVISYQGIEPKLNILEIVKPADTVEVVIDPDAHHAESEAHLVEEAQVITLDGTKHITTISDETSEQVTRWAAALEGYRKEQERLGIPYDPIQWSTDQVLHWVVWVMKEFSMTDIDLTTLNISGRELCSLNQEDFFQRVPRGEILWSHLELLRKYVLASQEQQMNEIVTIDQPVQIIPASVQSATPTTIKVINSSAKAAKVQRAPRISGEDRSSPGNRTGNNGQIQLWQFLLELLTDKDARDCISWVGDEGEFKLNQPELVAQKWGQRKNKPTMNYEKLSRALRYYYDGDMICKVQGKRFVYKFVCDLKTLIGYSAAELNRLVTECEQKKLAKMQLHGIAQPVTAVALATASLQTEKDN
# Outline: as §1
# [4] = molecular target: T4, ERG (Homo sapiens, UniProt P11308 1-479); details: protein: recombinant; tags: N-terminal GST; dsDNA, one strand shown
# T4 sequence: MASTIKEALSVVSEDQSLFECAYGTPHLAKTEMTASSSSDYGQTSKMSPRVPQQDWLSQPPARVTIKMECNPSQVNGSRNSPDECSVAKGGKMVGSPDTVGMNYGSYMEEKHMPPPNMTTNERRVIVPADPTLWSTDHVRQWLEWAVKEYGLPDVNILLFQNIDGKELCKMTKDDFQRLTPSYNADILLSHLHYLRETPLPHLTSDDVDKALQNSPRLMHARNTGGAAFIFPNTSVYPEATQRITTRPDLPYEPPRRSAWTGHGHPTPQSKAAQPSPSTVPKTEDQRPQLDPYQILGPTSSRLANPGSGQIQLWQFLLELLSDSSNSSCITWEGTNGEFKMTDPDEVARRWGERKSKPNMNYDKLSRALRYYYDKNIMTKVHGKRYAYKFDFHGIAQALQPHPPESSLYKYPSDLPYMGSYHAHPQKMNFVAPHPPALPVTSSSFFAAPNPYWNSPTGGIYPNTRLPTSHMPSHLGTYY
# Outline: as §1
# [5] = molecular target: ELF1 (Homo sapiens, UniProt P32519 1-619); details: protein: recombinant; tags: N-terminal GST; dsDNA, one strand shown
# ELF1, sequence (P32519 whole entry): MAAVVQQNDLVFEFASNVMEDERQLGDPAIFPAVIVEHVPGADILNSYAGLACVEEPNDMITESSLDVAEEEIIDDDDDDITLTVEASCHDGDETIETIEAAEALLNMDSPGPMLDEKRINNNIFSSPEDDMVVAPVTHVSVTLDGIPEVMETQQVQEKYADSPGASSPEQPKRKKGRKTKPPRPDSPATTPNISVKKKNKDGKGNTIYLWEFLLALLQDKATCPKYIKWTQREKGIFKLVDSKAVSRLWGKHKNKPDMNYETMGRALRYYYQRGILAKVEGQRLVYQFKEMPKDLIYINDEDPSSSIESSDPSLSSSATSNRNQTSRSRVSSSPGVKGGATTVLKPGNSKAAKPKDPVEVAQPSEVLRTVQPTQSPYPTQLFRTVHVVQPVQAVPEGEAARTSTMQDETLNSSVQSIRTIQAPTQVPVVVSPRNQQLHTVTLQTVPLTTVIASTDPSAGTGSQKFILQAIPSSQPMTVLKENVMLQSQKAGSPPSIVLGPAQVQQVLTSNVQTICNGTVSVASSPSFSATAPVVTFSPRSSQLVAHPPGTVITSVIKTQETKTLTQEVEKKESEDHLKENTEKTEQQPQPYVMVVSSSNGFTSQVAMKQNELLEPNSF
# Outline: as §1
# [6] = molecular target: T5, EHF (Homo sapiens, UniProt Q9NZC4 1-300); details: protein: recombinant; tags: N-terminal GST; dsDNA, one strand shown
# T5 sequence: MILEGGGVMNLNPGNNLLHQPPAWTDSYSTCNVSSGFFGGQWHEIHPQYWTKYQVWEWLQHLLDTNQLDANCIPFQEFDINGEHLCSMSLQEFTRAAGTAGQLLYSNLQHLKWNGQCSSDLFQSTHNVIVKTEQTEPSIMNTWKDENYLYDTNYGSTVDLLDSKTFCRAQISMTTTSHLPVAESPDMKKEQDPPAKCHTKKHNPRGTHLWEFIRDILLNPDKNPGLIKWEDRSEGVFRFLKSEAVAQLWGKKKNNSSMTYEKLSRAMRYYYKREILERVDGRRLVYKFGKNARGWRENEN
# Outline: as §1
# [7] = molecular target: SPI1 (Homo sapiens, UniProt P17947 1-270); details: protein: recombinant; tags: N-terminal GST; dsDNA, one strand shown
# Outline: as §1
# [8] = molecular target: SPIB (Homo sapiens, UniProt Q01892 1-262); details: protein: recombinant; tags: N-terminal GST; dsDNA, one strand shown
# SPIB, sequence (Q01892 whole entry): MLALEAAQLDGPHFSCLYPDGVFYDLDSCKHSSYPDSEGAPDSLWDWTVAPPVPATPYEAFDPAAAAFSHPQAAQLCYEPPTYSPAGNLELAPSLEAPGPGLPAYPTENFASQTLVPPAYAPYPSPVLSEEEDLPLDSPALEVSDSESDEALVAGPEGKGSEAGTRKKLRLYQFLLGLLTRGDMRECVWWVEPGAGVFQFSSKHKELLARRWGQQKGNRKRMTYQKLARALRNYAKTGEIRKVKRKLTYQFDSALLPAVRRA
# Outline: as §1
# [9] = molecular target: T6, ELK3 (Homo sapiens, UniProt P41970 1-407); details: protein: recombinant; tags: N-terminal GST; dsDNA, one strand shown
# T6 sequence: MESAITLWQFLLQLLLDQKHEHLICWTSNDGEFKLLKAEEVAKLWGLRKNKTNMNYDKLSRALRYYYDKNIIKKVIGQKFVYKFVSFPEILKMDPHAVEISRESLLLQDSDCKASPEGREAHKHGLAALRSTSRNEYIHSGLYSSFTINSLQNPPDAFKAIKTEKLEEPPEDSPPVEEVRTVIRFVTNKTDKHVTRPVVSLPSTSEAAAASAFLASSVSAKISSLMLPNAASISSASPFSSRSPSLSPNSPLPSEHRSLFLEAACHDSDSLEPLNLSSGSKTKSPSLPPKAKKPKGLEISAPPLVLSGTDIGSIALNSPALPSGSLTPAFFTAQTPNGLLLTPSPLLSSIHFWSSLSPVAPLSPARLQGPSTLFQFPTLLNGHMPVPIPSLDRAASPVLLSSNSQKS
# Outline: as §1
# [10] = molecular target: T7, FEV (Homo sapiens, UniProt Q99581 1-238); details: protein: recombinant; tags: N-terminal GST; dsDNA, one strand shown
# T7 sequence: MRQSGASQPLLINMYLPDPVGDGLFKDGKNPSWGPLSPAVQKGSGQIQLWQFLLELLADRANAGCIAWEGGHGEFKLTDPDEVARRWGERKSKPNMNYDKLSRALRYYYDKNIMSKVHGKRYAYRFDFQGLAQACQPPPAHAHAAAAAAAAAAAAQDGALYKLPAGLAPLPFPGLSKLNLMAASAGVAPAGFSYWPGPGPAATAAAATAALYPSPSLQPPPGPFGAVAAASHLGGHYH
# Outline: as §1
# [11] = molecular target: ETV5 (Homo sapiens, UniProt P41161 1-510); details: protein: recombinant; tags: N-terminal GST; dsDNA, one strand shown
# ETV5, sequence (P41161 whole entry): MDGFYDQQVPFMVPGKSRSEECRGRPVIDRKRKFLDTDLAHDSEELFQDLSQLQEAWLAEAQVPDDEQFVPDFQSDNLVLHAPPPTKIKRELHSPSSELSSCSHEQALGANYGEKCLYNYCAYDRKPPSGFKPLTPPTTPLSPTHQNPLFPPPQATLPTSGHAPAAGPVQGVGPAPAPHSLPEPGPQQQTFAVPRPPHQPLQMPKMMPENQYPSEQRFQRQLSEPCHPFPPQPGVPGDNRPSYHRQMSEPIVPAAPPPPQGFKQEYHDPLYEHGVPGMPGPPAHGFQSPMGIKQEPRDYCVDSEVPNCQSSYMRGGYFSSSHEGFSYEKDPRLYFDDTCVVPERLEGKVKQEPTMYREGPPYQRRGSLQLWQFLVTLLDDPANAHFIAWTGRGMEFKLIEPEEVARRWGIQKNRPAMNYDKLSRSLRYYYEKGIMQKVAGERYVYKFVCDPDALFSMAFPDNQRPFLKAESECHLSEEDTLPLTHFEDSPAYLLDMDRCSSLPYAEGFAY
# Outline: as §1
# [12] = molecular target: HSF1 (Homo sapiens, UniProt Q00613 1-529); details: protein: recombinant; tags: N-terminal GST; chain copies: 3; dsDNA, one strand shown
# HSF1, sequence (Q00613 whole entry): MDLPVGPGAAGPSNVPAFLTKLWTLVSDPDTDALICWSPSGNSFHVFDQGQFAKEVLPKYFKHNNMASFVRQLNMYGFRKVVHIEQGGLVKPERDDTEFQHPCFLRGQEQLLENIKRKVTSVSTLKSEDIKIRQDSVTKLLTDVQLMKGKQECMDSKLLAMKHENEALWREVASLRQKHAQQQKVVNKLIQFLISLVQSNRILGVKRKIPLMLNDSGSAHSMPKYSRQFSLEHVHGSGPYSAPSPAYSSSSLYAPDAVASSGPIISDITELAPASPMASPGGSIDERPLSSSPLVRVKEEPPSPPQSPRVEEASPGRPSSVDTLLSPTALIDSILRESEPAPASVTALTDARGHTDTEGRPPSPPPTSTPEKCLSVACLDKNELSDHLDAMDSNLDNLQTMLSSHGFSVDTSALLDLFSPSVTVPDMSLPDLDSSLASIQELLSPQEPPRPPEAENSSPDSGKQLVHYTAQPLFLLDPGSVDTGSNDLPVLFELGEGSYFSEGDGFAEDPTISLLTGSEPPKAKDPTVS
# Outline: as §1
# [13] = molecular target: T8, SPIC (Homo sapiens, UniProt Q8N5J4 1-248); details: protein: recombinant; tags: N-terminal GST; dsDNA, one strand shown
# T8 sequence: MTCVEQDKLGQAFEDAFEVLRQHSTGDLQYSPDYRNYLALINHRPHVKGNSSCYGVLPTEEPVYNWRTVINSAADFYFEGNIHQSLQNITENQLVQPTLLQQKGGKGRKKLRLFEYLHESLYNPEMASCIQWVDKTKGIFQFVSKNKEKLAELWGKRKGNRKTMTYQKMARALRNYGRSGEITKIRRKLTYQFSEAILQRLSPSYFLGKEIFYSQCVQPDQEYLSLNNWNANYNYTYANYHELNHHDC
# Outline: as §1
# [14] = molecular target: ELF4 (Homo sapiens, UniProt Q99607 1-663); details: protein: recombinant; tags: N-terminal GST; dsDNA, one strand shown
# ELF4, sequence (Q99607 whole entry): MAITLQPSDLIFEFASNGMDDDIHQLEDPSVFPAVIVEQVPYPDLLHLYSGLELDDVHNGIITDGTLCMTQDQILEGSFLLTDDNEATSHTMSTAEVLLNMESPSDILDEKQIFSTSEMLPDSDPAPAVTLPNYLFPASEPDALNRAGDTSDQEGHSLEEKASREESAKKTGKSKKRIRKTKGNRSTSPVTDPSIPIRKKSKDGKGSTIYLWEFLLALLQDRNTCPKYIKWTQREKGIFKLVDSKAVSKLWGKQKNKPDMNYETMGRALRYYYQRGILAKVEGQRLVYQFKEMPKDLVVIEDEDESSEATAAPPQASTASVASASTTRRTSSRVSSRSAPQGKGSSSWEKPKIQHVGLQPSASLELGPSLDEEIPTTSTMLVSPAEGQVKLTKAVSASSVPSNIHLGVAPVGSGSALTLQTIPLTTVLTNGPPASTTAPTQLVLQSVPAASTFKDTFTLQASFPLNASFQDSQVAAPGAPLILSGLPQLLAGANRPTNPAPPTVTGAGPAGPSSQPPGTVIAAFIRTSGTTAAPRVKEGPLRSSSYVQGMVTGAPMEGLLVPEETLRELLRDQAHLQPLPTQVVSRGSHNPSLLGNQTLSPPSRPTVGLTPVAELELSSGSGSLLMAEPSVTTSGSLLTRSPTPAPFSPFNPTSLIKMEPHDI
# Outline: as §1
# [15] = molecular target: T9, ELK4 (Homo sapiens, UniProt P28324-2 1-405); details: protein: recombinant; tags: N-terminal GST; dsDNA, one strand shown
# T9 sequence: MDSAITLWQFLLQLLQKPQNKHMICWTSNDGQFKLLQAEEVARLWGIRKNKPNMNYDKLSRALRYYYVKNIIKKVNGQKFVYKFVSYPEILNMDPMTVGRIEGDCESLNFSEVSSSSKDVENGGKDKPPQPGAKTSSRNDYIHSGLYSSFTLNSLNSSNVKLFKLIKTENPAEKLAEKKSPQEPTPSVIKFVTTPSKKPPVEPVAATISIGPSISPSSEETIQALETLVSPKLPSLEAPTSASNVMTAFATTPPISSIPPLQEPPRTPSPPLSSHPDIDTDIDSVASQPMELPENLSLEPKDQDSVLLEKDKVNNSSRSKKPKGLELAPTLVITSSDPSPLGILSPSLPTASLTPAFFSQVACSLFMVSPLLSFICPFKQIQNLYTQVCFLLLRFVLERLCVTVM
# Outline: as §1
# [16] = molecular target: T10, ETV2 (Homo sapiens, UniProt O00321 1-342); details: protein: recombinant; tags: N-terminal GST; dsDNA, one strand shown
# T10 sequence: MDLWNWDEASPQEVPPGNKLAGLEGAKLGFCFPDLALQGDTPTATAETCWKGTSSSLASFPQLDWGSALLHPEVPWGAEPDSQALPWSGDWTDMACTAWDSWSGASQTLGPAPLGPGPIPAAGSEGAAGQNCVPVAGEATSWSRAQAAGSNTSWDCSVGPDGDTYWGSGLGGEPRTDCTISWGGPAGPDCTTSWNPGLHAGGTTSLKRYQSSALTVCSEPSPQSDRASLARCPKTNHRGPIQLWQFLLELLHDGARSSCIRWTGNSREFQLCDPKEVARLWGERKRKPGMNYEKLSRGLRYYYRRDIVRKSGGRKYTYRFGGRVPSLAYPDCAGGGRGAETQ
# Outline: as §1
# [17] = molecular target: T11, ELF3 (Homo sapiens, UniProt P78545 1-371); details: protein: recombinant; tags: N-terminal GST; dsDNA, one strand shown
# T11 sequence: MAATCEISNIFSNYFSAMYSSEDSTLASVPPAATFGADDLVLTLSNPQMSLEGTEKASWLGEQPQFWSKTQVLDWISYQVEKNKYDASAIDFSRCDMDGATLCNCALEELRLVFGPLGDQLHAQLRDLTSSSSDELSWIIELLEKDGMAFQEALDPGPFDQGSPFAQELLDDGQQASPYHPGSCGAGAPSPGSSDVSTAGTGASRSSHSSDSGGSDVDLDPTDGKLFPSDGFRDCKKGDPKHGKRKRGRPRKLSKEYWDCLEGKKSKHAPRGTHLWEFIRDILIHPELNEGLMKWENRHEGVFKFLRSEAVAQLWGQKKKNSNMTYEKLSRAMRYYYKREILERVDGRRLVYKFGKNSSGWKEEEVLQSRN
# Outline: as §1
# [18] = molecular target: ETV1 (Homo sapiens, UniProt P50549 1-477); details: protein: recombinant; tags: N-terminal GST; dsDNA, one strand shown
# ETV1, sequence (P50549 whole entry): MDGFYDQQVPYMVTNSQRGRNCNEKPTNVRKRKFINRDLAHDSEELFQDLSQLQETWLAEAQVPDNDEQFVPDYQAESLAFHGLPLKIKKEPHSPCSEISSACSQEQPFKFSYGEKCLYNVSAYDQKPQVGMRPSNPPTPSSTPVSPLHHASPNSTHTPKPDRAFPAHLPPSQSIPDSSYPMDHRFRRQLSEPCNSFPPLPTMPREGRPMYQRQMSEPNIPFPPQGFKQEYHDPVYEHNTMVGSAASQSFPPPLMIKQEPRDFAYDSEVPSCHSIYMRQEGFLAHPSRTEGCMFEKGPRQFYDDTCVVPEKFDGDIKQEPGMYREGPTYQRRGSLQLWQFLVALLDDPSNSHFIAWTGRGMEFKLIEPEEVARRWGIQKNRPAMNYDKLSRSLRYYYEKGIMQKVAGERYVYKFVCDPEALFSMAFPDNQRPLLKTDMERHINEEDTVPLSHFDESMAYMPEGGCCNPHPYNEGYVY
# Outline: as §1
sequence,measurement,setting,value
AGATGC,binding signal,[1],"1.13 fold enrichment (6-mer frequency, TF over GST control)"
same,binding signal,[2],"1.14 fold enrichment (6-mer frequency, TF over GST control)"
same,binding signal,[3],"1.05 fold enrichment (6-mer frequency, TF over GST control)"
same,binding signal,[4],"1.11 fold enrichment (6-mer frequency, TF over GST control)"
same,binding signal,[5],"1.04 fold enrichment (6-mer frequency, TF over GST control)"
same,binding signal,[6],"1.08 fold enrichment (6-mer frequency, TF over GST control)"
same,binding signal,[7],"1.08 fold enrichment (6-mer frequency, TF over GST control)"
same,binding signal,[8],"1.09 fold enrichment (6-mer frequency, TF over GST control)"
same,binding signal,[9],"1.01 fold enrichment (6-mer frequency, TF over GST control)"
same,binding signal,[10],"1.05 fold enrichment (6-mer frequency, TF over GST control)"
same,binding signal,[11],"1.09 fold enrichment (6-mer frequency, TF over GST control)"
same,binding signal,[12],"1.1 fold enrichment (6-mer frequency, TF over GST control)"
same,binding signal,[13],"1.11 fold enrichment (6-mer frequency, TF over GST control)"
same,binding signal,[14],"1.1 fold enrichment (6-mer frequency, TF over GST control)"
same,binding signal,[15],"1.29 fold enrichment (6-mer frequency, TF over GST control)"
same,binding signal,[16],"1.01 fold enrichment (6-mer frequency, TF over GST control)"
same,binding signal,[17],"1.09 fold enrichment (6-mer frequency, TF over GST control)"
same,binding signal,[18],"1.05 fold enrichment (6-mer frequency, TF over GST control)"
